# From PMC7862700, “An all-to-all approach to the identification of sequence-specific readers for epigenetic DNA modifications on cytosine”
# Tests used:
# Assay in all cases: DAPPL (digital affinity profiling via proximity ligation, sequencing); 10 mM Tris-HCl pH 7.5, 50 mM NaCl, 1 mM DTT, 4% glycerol, room temperature, 30 min; GST-TFs on glutathione beads, 16-mer random dsDNA library, 0.1% formaldehyde crosslink after washing; high values mean tight binding
# Conditions in all cases: protein: recombinant; tags: N-terminal GST; dsDNA, one strand shown
# [1] = biological target: T1, FLI1 (Homo sapiens, UniProt Q01543 1-452)
# T1 sequence: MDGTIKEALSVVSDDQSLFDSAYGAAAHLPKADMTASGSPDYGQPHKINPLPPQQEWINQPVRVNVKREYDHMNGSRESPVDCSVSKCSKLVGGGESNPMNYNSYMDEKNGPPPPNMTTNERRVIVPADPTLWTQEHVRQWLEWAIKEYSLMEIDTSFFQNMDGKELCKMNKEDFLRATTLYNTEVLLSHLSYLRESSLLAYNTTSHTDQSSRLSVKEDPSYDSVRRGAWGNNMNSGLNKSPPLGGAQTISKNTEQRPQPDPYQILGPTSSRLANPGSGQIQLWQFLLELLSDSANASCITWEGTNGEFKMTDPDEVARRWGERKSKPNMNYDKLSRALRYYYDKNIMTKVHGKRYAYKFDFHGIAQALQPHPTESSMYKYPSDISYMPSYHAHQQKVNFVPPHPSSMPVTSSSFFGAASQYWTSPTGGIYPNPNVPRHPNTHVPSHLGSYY
# Outline: (§1)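 Human transcription factors were made in yeast as GST fusions, captured on glutathione beads and barcoded with DNA. With a tag-only sample included, the pool was incubated with 200 nmole of a random double-stranded 16-mer DNA library in Tris/NaCl/DTT/glycerol buffer at room temperature for 30 min, then crosslinked with 0.1% formaldehyde after washing, ligated by proximity, amplified and sequenced. For binding signal, each hexamer's read frequency for a factor is divided by its frequency for the tag-only sample.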
# [2] = biological target: T2, ELK1 (Homo sapiens, UniProt P19419 1-428)
# T2 sequence: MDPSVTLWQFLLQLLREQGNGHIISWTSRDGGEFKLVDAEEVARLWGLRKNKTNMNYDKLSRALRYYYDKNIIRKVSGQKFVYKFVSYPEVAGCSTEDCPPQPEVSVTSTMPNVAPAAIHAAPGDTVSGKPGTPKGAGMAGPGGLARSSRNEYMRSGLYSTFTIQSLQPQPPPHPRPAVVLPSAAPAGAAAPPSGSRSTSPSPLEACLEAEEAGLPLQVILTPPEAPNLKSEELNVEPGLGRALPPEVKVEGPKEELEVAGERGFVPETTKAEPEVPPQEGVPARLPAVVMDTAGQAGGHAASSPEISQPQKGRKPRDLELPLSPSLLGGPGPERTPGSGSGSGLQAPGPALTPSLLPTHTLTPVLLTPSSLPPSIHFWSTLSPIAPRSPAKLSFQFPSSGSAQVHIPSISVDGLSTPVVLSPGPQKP
# Outline: as §1
# [3] = biological target: T3, GABPA (Homo sapiens, UniProt Q06546 1-454)
# T3 sequence: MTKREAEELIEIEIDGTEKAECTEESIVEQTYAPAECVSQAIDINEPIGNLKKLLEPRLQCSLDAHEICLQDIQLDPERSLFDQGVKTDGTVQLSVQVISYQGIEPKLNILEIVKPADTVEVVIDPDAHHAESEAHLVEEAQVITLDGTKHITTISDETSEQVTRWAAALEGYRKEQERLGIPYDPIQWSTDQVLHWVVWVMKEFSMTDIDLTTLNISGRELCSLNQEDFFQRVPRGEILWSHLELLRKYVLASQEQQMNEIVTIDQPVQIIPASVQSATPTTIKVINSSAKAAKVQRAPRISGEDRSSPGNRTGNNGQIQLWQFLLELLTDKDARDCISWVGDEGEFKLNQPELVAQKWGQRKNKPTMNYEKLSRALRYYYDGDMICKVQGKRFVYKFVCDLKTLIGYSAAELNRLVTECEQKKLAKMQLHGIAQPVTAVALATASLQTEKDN
# Outline: as §1
# [4] = biological target: T4, ERG (Homo sapiens, UniProt P11308 1-479)
# T4 sequence: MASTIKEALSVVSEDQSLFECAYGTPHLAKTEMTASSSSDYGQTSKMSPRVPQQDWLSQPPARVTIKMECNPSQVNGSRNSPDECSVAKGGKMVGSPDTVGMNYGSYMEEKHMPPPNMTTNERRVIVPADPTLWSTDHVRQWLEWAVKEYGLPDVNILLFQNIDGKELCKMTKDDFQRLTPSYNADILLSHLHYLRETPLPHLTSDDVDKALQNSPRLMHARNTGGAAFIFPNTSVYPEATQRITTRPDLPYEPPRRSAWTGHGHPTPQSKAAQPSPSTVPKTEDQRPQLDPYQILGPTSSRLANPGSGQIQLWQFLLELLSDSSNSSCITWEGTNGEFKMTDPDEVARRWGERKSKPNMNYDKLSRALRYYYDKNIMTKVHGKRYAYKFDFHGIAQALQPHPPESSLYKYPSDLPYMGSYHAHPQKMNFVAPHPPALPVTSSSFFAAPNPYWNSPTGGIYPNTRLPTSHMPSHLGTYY
# Outline: as §1
# [5] = biological target: ELF1 (Homo sapiens, UniProt P32519 1-619)
# Outline: as §1
# [6] = biological target: T5, EHF (Homo sapiens, UniProt Q9NZC4 1-300)
# T5 sequence: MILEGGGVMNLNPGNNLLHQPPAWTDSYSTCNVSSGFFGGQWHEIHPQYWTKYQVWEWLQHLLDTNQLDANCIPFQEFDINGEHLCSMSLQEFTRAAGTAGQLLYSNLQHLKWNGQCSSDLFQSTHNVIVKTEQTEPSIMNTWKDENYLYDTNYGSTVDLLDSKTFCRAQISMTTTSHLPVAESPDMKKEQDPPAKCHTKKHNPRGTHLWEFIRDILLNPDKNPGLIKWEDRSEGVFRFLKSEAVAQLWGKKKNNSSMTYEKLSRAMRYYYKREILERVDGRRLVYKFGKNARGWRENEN
# Outline: as §1
# [7] = biological target: SPI1 (Homo sapiens, UniProt P17947 1-270)
# Outline: as §1
# [8] = biological target: SPIB (Homo sapiens, UniProt Q01892 1-262)
# Outline: as §1
# [9] = biological target: T6, ELK3 (Homo sapiens, UniProt P41970 1-407)
# T6 sequence: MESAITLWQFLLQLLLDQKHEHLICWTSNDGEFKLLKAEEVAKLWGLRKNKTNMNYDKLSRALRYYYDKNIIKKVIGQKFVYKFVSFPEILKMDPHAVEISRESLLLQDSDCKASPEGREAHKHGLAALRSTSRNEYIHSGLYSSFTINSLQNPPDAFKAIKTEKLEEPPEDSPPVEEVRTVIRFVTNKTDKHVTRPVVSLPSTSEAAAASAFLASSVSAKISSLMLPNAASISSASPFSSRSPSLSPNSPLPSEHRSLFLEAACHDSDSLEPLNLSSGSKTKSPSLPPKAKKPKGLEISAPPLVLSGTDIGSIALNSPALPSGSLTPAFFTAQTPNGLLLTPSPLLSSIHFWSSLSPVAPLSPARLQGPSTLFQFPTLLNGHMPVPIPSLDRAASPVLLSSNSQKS
# Outline: as §1
# [10] = biological target: T7, FEV (Homo sapiens, UniProt Q99581 1-238)
# T7 sequence: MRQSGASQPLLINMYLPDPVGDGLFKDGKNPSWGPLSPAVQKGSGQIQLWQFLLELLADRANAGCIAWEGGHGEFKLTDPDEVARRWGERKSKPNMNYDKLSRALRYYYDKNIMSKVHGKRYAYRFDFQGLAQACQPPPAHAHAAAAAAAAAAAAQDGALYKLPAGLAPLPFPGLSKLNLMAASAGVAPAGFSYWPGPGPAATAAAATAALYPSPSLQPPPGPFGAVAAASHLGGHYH
# Outline: as §1
# [11] = biological target: ETV5 (Homo sapiens, UniProt P41161 1-510)
# Outline: as §1
# [12] = biological target: T8, SPIC (Homo sapiens, UniProt Q8N5J4 1-248)
# T8 sequence: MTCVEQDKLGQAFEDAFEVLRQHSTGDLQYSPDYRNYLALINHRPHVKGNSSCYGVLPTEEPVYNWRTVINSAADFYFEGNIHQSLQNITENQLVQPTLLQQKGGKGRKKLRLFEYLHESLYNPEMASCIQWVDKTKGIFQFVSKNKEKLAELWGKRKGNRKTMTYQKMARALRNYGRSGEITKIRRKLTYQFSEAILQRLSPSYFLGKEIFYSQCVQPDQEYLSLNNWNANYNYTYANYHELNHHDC
# Outline: as §1
# [13] = biological target: ELF4 (Homo sapiens, UniProt Q99607 1-663)
# Outline: as §1
# [14] = biological target: T9, ELK4 (Homo sapiens, UniProt P28324-2 1-405)
# T9 sequence: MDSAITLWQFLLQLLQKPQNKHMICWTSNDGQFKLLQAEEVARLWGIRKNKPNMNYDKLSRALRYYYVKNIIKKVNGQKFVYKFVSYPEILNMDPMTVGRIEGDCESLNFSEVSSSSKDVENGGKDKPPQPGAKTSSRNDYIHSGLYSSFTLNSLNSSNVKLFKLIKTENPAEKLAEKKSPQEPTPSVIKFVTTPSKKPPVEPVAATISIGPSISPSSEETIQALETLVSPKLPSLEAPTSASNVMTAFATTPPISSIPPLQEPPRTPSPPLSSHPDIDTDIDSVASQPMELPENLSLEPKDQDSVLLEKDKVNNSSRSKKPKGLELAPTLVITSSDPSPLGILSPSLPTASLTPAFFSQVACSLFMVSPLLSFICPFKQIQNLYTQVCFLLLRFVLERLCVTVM
# Outline: as §1
# [15] = biological target: T10, ETV2 (Homo sapiens, UniProt O00321 1-342)
# T10 sequence: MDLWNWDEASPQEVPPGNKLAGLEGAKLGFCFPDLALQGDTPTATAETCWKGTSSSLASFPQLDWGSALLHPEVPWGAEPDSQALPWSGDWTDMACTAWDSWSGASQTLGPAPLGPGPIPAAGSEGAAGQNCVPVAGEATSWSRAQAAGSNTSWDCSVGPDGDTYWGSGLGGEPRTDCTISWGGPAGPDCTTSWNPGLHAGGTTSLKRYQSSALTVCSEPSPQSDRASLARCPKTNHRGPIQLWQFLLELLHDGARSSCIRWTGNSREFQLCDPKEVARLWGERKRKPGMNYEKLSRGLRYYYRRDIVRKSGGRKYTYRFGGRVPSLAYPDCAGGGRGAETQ
# Outline: as §1
# [16] = biological target: T11, ELF3 (Homo sapiens, UniProt P78545 1-371)
# T11 sequence: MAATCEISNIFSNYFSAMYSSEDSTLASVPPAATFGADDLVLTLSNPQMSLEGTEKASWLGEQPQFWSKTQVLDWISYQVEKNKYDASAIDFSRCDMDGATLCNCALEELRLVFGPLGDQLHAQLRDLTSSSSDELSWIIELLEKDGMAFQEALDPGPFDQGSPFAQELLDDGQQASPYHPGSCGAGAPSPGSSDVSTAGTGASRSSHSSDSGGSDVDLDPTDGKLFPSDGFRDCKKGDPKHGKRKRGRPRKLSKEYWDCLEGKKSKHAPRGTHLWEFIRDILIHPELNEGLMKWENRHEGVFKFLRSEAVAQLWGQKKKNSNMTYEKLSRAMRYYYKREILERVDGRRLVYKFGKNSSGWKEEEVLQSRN
# Outline: as §1
# [17] = biological target: CRX (Homo sapiens, UniProt O43186 1-299)
# Outline: as §1
# [18] = biological target: ETV1 (Homo sapiens, UniProt P50549 1-477)
# Outline: as §1
# Chain of CRX (O43186 whole entry): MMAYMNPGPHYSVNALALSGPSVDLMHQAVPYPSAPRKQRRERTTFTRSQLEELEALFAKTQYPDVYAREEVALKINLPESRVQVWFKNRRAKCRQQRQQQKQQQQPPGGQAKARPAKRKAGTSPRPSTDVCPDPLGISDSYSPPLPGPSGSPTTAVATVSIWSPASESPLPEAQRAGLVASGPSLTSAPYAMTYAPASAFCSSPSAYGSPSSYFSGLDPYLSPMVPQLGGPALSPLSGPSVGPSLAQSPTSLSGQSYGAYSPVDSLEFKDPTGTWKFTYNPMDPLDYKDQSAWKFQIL
# Chain of ELF1 (P32519 whole entry): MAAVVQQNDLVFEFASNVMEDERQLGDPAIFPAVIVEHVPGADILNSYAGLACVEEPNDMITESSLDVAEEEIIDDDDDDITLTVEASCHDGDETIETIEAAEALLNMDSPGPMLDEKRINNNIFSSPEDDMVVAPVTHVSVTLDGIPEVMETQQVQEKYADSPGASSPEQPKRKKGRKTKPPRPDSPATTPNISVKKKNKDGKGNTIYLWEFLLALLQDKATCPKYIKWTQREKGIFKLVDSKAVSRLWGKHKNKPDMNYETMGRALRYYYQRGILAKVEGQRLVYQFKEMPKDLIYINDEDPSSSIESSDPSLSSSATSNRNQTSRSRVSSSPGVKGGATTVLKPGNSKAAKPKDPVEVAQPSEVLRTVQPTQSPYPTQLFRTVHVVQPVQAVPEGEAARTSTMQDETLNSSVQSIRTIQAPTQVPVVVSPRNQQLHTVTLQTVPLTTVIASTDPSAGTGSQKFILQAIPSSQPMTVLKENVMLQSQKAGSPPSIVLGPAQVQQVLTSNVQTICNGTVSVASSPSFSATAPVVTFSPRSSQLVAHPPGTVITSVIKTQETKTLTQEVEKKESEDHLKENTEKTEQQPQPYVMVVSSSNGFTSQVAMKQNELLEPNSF
# Chain of ETV5 (P41161 whole entry): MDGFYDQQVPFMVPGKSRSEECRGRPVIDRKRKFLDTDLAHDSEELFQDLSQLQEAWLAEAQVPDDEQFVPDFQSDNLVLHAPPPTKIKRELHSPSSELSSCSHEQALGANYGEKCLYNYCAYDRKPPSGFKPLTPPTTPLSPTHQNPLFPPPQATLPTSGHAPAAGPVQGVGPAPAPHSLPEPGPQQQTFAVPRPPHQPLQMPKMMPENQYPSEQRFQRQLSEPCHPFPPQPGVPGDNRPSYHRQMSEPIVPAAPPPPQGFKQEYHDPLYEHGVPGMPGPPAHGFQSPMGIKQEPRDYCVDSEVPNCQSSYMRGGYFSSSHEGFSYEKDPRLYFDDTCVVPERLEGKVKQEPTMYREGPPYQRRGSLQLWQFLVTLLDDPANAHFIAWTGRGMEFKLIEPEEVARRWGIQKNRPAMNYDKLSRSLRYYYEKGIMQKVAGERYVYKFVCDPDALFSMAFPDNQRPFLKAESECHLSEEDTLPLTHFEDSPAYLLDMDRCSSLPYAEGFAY
# Chain of ELF4 (Q99607 whole entry): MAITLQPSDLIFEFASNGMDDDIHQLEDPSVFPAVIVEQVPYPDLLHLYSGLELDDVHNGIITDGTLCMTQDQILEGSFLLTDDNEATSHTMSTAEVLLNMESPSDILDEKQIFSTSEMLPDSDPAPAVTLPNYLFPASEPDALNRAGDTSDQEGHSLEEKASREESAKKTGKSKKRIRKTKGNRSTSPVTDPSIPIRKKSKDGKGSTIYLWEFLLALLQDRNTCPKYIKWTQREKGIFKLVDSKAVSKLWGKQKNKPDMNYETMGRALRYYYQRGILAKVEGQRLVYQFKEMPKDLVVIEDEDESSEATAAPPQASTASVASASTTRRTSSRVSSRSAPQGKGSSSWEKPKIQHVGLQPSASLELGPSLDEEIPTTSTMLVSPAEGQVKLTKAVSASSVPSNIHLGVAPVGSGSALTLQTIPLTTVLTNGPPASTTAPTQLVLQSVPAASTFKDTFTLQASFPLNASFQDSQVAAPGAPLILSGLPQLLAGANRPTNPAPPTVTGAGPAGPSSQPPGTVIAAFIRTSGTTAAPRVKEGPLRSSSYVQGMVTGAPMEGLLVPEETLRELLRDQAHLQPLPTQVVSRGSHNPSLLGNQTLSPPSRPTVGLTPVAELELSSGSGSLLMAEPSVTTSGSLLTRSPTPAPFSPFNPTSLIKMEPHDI
# Chain of SPIB (Q01892 whole entry): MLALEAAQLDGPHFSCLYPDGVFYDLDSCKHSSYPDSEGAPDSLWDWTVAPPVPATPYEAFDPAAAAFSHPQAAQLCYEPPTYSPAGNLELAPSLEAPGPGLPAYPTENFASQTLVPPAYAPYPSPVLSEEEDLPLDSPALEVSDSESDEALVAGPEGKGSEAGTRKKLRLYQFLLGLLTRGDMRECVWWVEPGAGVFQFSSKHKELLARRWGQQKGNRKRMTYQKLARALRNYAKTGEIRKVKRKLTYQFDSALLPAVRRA
# Chain of ETV1 (P50549 whole entry): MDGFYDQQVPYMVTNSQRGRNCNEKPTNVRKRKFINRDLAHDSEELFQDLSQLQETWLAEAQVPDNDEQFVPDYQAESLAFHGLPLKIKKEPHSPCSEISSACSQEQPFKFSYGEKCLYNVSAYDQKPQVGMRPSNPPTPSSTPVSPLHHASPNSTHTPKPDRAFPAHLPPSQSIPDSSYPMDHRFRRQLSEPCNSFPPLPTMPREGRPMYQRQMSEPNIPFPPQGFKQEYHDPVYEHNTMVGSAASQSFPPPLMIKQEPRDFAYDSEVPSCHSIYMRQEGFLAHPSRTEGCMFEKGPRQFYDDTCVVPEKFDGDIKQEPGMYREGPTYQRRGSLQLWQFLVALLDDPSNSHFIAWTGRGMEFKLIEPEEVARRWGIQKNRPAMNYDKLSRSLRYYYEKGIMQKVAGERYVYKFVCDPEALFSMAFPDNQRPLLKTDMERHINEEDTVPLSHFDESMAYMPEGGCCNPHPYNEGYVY
Sequence,binding signal [1],binding signal [2],binding signal [3],binding signal [4],binding signal [5],binding signal [6],binding signal [7],binding signal [8],binding signal [9],binding signal [10],binding signal [11],binding signal [12],binding signal [13],binding signal [14],binding signal [15],binding signal [16],binding signal [17],binding signal [18]
CCCCTG,"1.22 fold enrichment (6-mer frequency, TF over GST control)","1.23 fold enrichment (6-mer frequency, TF over GST control)","1.26 fold enrichment (6-mer frequency, TF over GST control)","1.18 fold enrichment (6-mer frequency, TF over GST control)","1.22 fold enrichment (6-mer frequency, TF over GST control)","1.17 fold enrichment (6-mer frequency, TF over GST control)","1.25 fold enrichment (6-mer frequency, TF over GST control)","1.1 fold enrichment (6-mer frequency, TF over GST control)","1.27 fold enrichment (6-mer frequency, TF over GST control)","1.18 fold enrichment (6-mer frequency, TF over GST control)","1.22 fold enrichment (6-mer frequency, TF over GST control)","1.16 fold enrichment (6-mer frequency, TF over GST control)","1.21 fold enrichment (6-mer frequency, TF over GST control)","1.46 fold enrichment (6-mer frequency, TF over GST control)","1.03 fold enrichment (6-mer frequency, TF over GST control)","1.21 fold enrichment (6-mer frequency, TF over GST control)","1.07 fold enrichment (6-mer frequency, TF over GST control)","1.24 fold enrichment (6-mer frequency, TF over GST control)"
GGTCTA,"1.12 fold enrichment (6-mer frequency, TF over GST control)","1.05 fold enrichment (6-mer frequency, TF over GST control)","1.06 fold enrichment (6-mer frequency, TF over GST control)","1.08 fold enrichment (6-mer frequency, TF over GST control)","1.05 fold enrichment (6-mer frequency, TF over GST control)","1.23 fold enrichment (6-mer frequency, TF over GST control)","1.02 fold enrichment (6-mer frequency, TF over GST control)","1.05 fold enrichment (6-mer frequency, TF over GST control)","1.24 fold enrichment (6-mer frequency, TF over GST control)","1.06 fold enrichment (6-mer frequency, TF over GST control)","1.11 fold enrichment (6-mer frequency, TF over GST control)","1.09 fold enrichment (6-mer frequency, TF over GST control)","1.11 fold enrichment (6-mer frequency, TF over GST control)","1.04 fold enrichment (6-mer frequency, TF over GST control)","1.06 fold enrichment (6-mer frequency, TF over GST control)","1.01 fold enrichment (6-mer frequency, TF over GST control)","1.01 fold enrichment (6-mer frequency, TF over GST control)","1.05 fold enrichment (6-mer frequency, TF over GST control)"
